Source: PubChem BioAssay (EPA / NIEHS)
Calls of active or inactive are those of the source. The calls were made as follows: active = hit-call score of the fitted dose curve at least 0.9, where 1 is the maximum; inactive = score below 0.9.

What follows are molecules tested on Fatty acid synthase (Homo sapiens) (UniProt P49327) (assay: LTEA_HepaRG_FASN: Life Technologies and Expression Analysis (LTEA) Assay for Fatty Acid Synthase (FASN) using HepaRG (AID 2283448)). Settings: mRNA level, 48 h; actives raise or lower the signal.
Chain of Fatty acid synthase (Homo sapiens) (P49327 whole entry, looked up): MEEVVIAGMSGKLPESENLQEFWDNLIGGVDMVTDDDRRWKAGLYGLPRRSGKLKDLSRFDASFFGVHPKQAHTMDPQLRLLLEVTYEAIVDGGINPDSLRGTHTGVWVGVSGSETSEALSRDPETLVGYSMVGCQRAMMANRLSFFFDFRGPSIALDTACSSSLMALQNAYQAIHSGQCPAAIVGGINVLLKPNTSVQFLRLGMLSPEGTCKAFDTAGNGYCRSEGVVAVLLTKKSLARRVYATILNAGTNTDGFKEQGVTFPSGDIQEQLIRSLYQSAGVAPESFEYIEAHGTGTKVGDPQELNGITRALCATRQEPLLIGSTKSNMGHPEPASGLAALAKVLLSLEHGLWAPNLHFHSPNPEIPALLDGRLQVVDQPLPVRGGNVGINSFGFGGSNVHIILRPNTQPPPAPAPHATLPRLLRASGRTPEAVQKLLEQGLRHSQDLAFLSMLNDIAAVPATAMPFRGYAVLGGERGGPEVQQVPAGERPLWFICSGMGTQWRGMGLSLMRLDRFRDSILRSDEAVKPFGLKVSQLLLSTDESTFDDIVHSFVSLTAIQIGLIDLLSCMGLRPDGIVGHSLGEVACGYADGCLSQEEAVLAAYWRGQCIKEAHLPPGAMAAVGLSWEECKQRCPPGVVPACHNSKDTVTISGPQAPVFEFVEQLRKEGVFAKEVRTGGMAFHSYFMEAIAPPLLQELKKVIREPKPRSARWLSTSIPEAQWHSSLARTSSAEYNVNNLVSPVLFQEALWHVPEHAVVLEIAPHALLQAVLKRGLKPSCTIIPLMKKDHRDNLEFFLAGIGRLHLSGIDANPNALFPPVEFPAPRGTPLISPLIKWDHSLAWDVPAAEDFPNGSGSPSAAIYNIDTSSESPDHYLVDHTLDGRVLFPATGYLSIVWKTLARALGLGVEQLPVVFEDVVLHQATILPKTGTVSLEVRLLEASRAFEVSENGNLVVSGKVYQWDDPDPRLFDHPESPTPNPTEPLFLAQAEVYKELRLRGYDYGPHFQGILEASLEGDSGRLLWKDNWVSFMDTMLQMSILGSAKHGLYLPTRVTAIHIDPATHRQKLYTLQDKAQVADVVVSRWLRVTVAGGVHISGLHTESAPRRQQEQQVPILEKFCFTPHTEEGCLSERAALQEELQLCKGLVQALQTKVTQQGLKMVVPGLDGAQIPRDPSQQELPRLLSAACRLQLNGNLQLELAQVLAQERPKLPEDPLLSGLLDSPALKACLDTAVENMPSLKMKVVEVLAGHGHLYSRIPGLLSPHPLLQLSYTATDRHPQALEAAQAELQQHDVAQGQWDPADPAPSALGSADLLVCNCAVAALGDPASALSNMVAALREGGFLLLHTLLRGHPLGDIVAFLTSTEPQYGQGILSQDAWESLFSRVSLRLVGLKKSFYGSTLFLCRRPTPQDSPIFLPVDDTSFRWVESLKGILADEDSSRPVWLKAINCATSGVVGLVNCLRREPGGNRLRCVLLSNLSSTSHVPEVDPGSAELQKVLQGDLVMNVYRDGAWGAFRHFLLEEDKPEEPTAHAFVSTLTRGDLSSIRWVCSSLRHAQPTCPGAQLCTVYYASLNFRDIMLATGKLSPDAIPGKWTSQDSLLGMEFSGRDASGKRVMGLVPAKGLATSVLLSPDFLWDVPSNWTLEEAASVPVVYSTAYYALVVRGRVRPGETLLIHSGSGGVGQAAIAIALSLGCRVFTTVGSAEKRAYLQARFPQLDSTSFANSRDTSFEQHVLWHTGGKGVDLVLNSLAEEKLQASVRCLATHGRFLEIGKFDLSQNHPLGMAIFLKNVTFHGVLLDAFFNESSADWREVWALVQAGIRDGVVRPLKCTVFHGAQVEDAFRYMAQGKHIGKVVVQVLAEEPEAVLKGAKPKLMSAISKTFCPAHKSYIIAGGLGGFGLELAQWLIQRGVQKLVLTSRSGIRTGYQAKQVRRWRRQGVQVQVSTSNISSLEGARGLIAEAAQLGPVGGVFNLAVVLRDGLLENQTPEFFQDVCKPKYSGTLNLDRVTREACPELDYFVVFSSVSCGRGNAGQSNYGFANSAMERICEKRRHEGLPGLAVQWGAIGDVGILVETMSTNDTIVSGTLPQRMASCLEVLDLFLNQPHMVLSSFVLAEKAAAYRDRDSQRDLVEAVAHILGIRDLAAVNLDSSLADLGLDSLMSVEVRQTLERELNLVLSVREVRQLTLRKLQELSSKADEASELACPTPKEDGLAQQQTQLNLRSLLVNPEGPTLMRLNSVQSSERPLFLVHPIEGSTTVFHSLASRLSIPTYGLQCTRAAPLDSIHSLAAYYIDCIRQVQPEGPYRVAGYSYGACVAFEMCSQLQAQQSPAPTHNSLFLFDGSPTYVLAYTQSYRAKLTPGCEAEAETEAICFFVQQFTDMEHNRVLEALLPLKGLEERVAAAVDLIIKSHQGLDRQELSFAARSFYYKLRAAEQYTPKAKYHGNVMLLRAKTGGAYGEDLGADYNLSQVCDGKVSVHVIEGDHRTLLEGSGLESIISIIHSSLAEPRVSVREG
Protocol: LTEA_HepaRG is a cell based, multiplexed-readout assay that uses HepaRG, a human liver cell line, with measurements taken at 48 hours after chemical dosing on a 96-well plate.LTEA_HepaRG_FASN is one of 102 assay component(s) measured in the LTEA HepaRG cell culture assay. It is a marker of Steatosis.Data from the assay component LTEA_HepaRG_FASN was analyzed into 1 endpoint. This assay endpoint, LTEA_HepaRG_FASN, was analyzed with bidirectional fitting relative to DMSO as the negative control and baseline of activity. Using a type of inducible reporter, measures of mRNA induction for gain or loss-of-signal activity can be used to understand regulation of transcription factor activity. To generalize the intended target to other relatable targets, this assay endpoint is annotated to the lyase intended target family, where the subfamily is fatty acid synthase.
A total of 1060 chemcials from the ToxCast library were tested in eight-point concentration-response experiments. Cell culture and cytotoxicity assays were conducted at Thermo Fisher Scientific's Custom Services facility (Madison, WI). A single lot of human HepaRG cells (Thermo Fisher Scientific, Frederick, MD) was used for the cell culture experiments. 96-well format collagen type I coated plates of human HepaRG cells were prepared using established methods. Briefly, cryopreserved HepaRG cells were thawed, plated at a density of approximately 100,000 cells/well in HepaRG Thaw, Plate, and General Purpose media (HPRG770, Thermo Fisher Scientific), and incubated for 48 hours. 0.5% DMSO was selected as vehicle control to balance the requisite need of DMSO in HepaRG cultures to maintain differentiation (for example, baseline metabolism, proportions of hepatocytes vs. cholangiocytes), while enabling further hepatic receptor pathway activation (for example, PXR and CAR) in response to chemical exposure. 48 hours after plating, the culture medium was replaced with HepaRG Serum-Free Incudtion Media. Cells were exposed to each test chemical in duplicate and maintained in CO2 incubators for another 48 hours. Chemical plates were thawed to room temperature and 200x concentrations of treatment groups were prepared. 8-point conentration-reponse curves were made with the highest exposure at 100 uM, followed by half-log dilutions, all in 0.5% DMSO. Each test plate contained variouse controls, induction positive controls (1mM phenobarbital), cytotoxicity positive controls ([…] aflatoxin B1), vehicle controls (0.5% DMSO), and total lysis controls (0.5% DMSO). Cell morphology images were taken using an Essen IncuCyte FLR automated microscope, with six 96-well plates imaged in about 24 minutes. Images were captured and exported and JPEG files. Spent culture media was transfered to black-well plates for the LDH assay, and remaining media was sorted at -80 C for later use. Cells were treated with RLT buffer and frozen until shipped for gene expression analysis. Total RNA was isolated from the cell suspension in 75 uL of Buffer RLT (Qiagen, Germantown, MD 20874) by Quintiles/Expression Analysis (Durham, NC) using a custom isolation procedure. Total RNA from each plate well was transferred to a preamplification plate. Fluidigm's 96.96 Dynamic ArrayTM (Fluidigm, Amsterdam, the Netherlands) technology was used for gene expression analyses by quantitative reverse transcription polymerase chain reaction (qRT-PCR, performed by Quintiles/Expression Analysis, Durham, NC)89. Standard TaqManTM Assays (Applied Biosystems/ThermoFisher Scientific, Foster City, CA) were used to assess the expression of 93 genes selected based on their selectivity and sensitivity to important hepatic receptors known to be modulated by environmental chemicals; importance in human hepatocyte functionality; and hepatotoxicity. […]
For `O=C(CCCN1CCC(O)(c2ccc(Cl)cc2)CC1)c1ccc(F)cc1`, the AC50 was 9.92 µM (active).
With `O=C(c1ccccc1)c1ccccc1` the outcome was “inactive”.
In the case of `CCC(C)c1ccccc1O` (stereo not given), the outcome is reported as “inactive”.
With `OCC(CO)(CBr)CBr` the outcome was “inactive”.
In the case of `CCCCC=O`, the outcome is reported as “inactive”.
With `CN(C)CCOC(c1ccccc1)c1ccccc1` the AC50 was 50 µM (active).
With `CC(=O)Nc1ccc(O)cc1` the outcome was “inactive”.
For `O=C1NS(=O)(=O)c2ccccc21`, the outcome was “inactive”.
With `CCCCC(CC)C(=O)O` (stereo not given) the outcome was “inactive”.
`CCCCc1oc2ccccc2c1C(=O)c1cc(I)c(OCCN(CC)CC)c(I)c1` was tested, and the AC50 was 9.27 µM (active).
In the case of `CS(=O)(=O)c1ccc([C@@H](CC2CCCC2)C(=O)Nc2cnccn2)cc1Cl`, the AC50 is reported as 50 µM (active).
`CCCCCCCCCCCCOS(=O)(=O)O` was tested, and the AC50 was 80.7 µM (active).
`Cc1[nH]nc2c1N=C(c1ccccc1Cl)c1cc([N+](=O)[O-])ccc1N2` was tested, and the AC50 was 7.35 µM (active).
In the case of `CCCCCCCCCCCCCCC`, the outcome is reported as “inactive”.
`CN(Cc1cnc2nc(N)nc(N)c2n1)c1ccc(C(=O)N[C@@H](CCC(=O)O)C(=O)O)cc1` was tested, and the AC50 was 3.33 µM (active).
